Source: PubChem BioAssay (NCATS)
Inconclusive results are not listed. Unmarked numbers belong to inactive results. Activity calls are given as the source filed them. The call rests on the fitted dose curve.

Each molecule was assayed against Nucleoprotein (Lymphocytic choriomeningitis virus (strain Armstrong)) (UniProt P09992) (assay: qHTS for Inhibitors of the Functional Ribonucleoprotein Complex (vRNP) of Lymphocytic Choriomeningitis Arenaviruses (LCMV): LCMV Primary Screen - GLuc reporter signal (AID 1347086; further: nearly all actives have a fitted effect of over 70% in size)). Conditions: LCMV minigenome vRNP cell assay, Gaussia luciferase reporter; series mostly up to 57.5 µM; activity change, negative = inhibition: at the top concentration.
Nucleoprotein (Lymphocytic choriomeningitis virus (strain Armstrong)), sequence (P09992 whole entry, looked up): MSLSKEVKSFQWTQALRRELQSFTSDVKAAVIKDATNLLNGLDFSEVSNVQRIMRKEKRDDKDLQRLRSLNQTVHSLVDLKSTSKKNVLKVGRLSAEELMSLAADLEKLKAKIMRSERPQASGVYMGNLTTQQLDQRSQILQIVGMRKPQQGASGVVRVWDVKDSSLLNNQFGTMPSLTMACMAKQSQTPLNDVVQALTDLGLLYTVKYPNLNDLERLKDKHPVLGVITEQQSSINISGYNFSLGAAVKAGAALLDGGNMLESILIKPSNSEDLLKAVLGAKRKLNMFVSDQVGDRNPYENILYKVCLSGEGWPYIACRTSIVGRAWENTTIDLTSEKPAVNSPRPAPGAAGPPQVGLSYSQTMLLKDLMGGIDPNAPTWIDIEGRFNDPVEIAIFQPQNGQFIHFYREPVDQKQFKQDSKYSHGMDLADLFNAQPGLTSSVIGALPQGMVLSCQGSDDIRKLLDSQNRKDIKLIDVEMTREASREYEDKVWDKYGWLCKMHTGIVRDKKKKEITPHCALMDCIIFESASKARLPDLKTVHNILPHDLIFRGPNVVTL
On the % scale 0 is the no-effect control and ±100 the full control effect.

SMILES	activity change, negative = inhibition	Potency
Cc1cc2c(cc1S(N)(=O)=O)S(=O)(=O)CCC2	12.3%	–
Cc1ccsc1/C=C/C1=NCCCN1C	43%	–
C[C@H]1O[C@@H](n2cc(F)c(=O)[nH]c2=O)[C@H](O)[C@@H]1O	24.3%	–
CN(CC1(C)CCCO1)S(=O)(=O)c1ccc(Cl)c(S(N)(=O)=O)c1 (stereo not drawn)	7.65%	–
CCCc1nn(C)c2c(=O)[nH]c(-c3cc(S(=O)(=O)N4CCN(C)CC4)ccc3OCC)nc12	–	inactive
O=C(O)c1ccccc1Nc1cccc(C(F)(F)F)c1	10.7%	–
CS(=O)(=O)c1ccc([C@@H](O)[C@@H](CO)NC(=O)C(Cl)Cl)cc1	-23.3%	–
Cc1scc2c1N(C(=O)CN1CCN(C)CC1)c1ccccc1NC2=O	–	inactive
CC(=O)O[C@@H]1CC2C3CCc4cc(OC(=O)c5ccccc5)ccc4C3CCC2(C)[C@H]1OC(C)=O (stereo partly drawn)	16.2%	–
CCCCCC=CCC=CCCCCCCCC(=O)OCC	-10.2%	–
C[N+]1(C)[C@@H]2CC(OC(=O)[C@H](CO)c3ccccc3)C[C@H]1[C@@H]1O[C@@H]12 (stereo partly drawn)	20.1%	–
CC(C(=O)O)c1ccc2c(c1)[nH]c1ccc(Cl)cc12 (stereo not drawn)	-7.21%	–
O=C(O)c1[nH]n(-c2ccc(S(=O)(=O)O)cc2)c(=O)c1N=Nc1ccc(S(=O)(=O)O)cc1	-3.46%	–
Cc1ncc(CO)c(CN)c1O	26.1%	–
CNCCCC12CCC(c3ccccc31)c1ccccc12	–	inactive
C/C(=C(\CCO)SS/C(CCO)=C(\C)N(C=O)Cc1cnc(C)nc1N)N(C=O)Cc1cnc(C)nc1N	8.74%	–
NC1CCN(c2cccc(Cl)n2)CC1	–	inactive
CCC[C@@H]1C[C@@H](C(=O)N[C@@H]([C@H]2O[C@H](SC)[C@H](O)[C@@H](O)[C@H]2O)[C@@H](C)O)N(C)C1	–	inactive
Nc1ccc(/C=C/c2ccc(N)cc2S(=O)(=O)O)c(S(=O)(=O)O)c1	15.6% [at 0.757 µM]	–

SMILES	activity change, negative = inhibition	Potency
Nc1ccc(S(=O)(=O)NCc2ccccc2)cc1	23.5%	–
CC(C)NCC(O)c1cc(O)cc(O)c1 (stereo not drawn)	–	inactive
CC(CCc1ccccc1)NCC(O)c1ccc(O)c(C(N)=O)c1 (stereo not drawn)	11.8%	–
Cc1ccccc1C(=O)N1CC/C(=N\OS(=O)(=O)O)c2ccc(Cl)cc21	-2.05%	–
O=C(CO)[C@@H](O)[C@H](O)[C@@H](O)CO	3.07%	–
CCCCCCCCCCCC(=O)[O][Sn]([CH2]CCC)([CH2]CCC)[O]C(=O)CCCCCCCCCCC	23.1%	–
COCCOC(=O)C1=C(C)NC(C)=C(C(=O)OC(C)C)C1c1cccc([N+](=O)[O-])c1 (stereo not drawn)	–	inactive
CC(C)(Sc1cc(C(C)(C)C)c(O)c(C(C)(C)C)c1)Sc1cc(C(C)(C)C)c(O)c(C(C)(C)C)c1	–	inactive
CCC(C(=O)NC(=O)NC(C)=O)c1ccccc1 (stereo not drawn)	6.3%	–
NC(Cc1ccc(Cl)cc1)C(=O)O (stereo not drawn)	–	inactive
COc1ccc2cc([C@H](C)C(=O)O)ccc2c1	–	inactive
FC1(F)C(F)(F)C(F)(F)C2(F)C(F)(F)C(F)(F)C(F)(F)C(F)(F)C2(F)C1(F)F (stereo not drawn)	13.6%	–
OC[C@H]1O[C@H](O[C@]2(CCl)O[C@H](CCl)[C@@H](O)[C@@H]2O)[C@H](O)[C@@H](O)[C@H]1Cl	16%	–
CC(C)C(=O)c1c(C(C)C)nn2ccccc12	–	inactive
O=C(Cn1ccnc1[N+](=O)[O-])NCc1ccccc1	13.7%	–
Cc1ccc(C(=O)c2ccc(CC(=O)O)n2C)cc1	12.2%	–
CCCCCCCC/C=C/C(=O)O	-0.96%	–
CCCC(=O)O[C@]1(C(=O)COC(=O)CC)CC[C@H]2[C@@H]3CCC4=CC(=O)CC[C@]4(C)[C@H]3[C@@H](O)C[C@@]21C	-97.7% [at 24.7 µM]	–
O=C(Oc1ccccc1)c1ccccc1O	8.84%	–
